Source: PubChem (Sanford-Burnham Center for Chemical Genomics)
Shown are actives, neighbours in structure and some others; about 2.5% of the full set was active somewhere.
Cardio protect: modulators protecting cardiomyocytes from myocardial damage. AID 588492. hit rate 0.63% among 360,000. protection from H2O2 cell death, % at 20 µM. H9c2 cardiomyocytes, H2O2 injury protection, ATPLite, 2 h;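 active = compounds giving at least 50% protection of heart cells from peroxide-induced death in the single-dose screen, raw or plate-pattern-corrected value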;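 note: 0% = DMSO wells with peroxide and 100% = DMSO wells without peroxide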
SKN-1 inh: C. elegans SKN-1 inhibition | C. elegans VP596 Pgst-4::GFP/RFP ratio, acrylamide-induced, 24 h | inhibition, % at 21.8 µM | hit rate 0.49% among 360,000 | AID 624304;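 active = interference check ratio from 0.5 to 1.5 plus GFP to RFP signal ratio inhibition reaching or exceeding a fixed threshold, cut at about 30% in these data, passing the limit was not always enough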
CRFBP-R2 block: antagonists of CRF-binding protein/CRF-R2 receptor complex; HEK293 CRF-R2/CRF-BP, CRF-induced calcium fluorescence; inhibition, % at 11.8 µM; hit rate 0.59% among 350,000; AID 588475;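 active = inhibition of the ligand-induced calcium signal above about 50% at the single tested concentration, limit read from the data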
CRFBP-R2 agonist: agonists of human CRF-binding protein/CRF-R2 receptor complex; HEK293 CRF-R2/CRF-BP, calcium dye fluorescence (FLIPR); percent of saturating CRF peptide response; activation, % at 13.2 µM; hit rate 0.46% among 350,000; AID 588473;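 active = activation of at least 50%, plus an integration ratio under a set limit after plate pattern correction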;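 note: plate controls were neutral control wells without compound for no effect and CRF at EC100 for full effect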
hiPSC survival: increases survival of single human iPS cells | hiPSC single-cell survival, ATPlite luminescence; 100% = ROCK inhibitor wells, 0% = DMSO | survival enhancement, % at 20 µM | hit rate 0.044% among 360,000 | AID 602274; in the data active = survival enhancement above about 18%;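 note: cells exposed to compounds for 16 hours before the ATP read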
H9c2 TAG inh: triacylglycerol accumulation inhibition | H9c2 cells, Nile Red lipid (TAG) fluorescence; cells loaded with 200 µM oleic acid | inhibition, % at 12.5 µM | hit rate 0.66% among 230,000 | AID 651582;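 active = pattern-corrected inhibition of lipid staining of at least 50% with the nuclear-stain viability signal not falling by more than 50%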;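 note: 0% = DMSO wells and 100% = triacsin C control wells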
An asterisk follows results filed as active.

Results for COc1ccc(NC(=O)C2Cc3c(-c4cccc(C(N)=O)c4)ccnc3O2)cn1 (stereo unspecified) ?
Cardio protect: 36.5; SKN-1 inh: 5.4; hiPSC survival: -3.2; H9c2 TAG inh: 2.2

What do the screens show for `O=C(NCCc1cccnc1)C1CCC(=O)N(Cc2ccc(Cl)cc2)C1` (stereo unspecified)?
Cardio protect: -1.9; SKN-1 inh: 10.1; CRFBP-R2 block: 104.2*; CRFBP-R2 agonist: 0.8; hiPSC survival: -0.3

How did COc1ccc(-c2csc(NC(=O)CSc3nc(SC)ns3)n2)cc1 do in these assays?
Cardio protect: -21.9; SKN-1 inh: 5.4; CRFBP-R2 block: 85.3*; CRFBP-R2 agonist: 1.0; hiPSC survival: 1.6

What do the screens show for `COc1ccc(COc2cc(-c3cccc(OC)c3)nc3ccc(NC(=O)c4ccc(OC)cc4)cc23)cc1`?
Cardio protect: 57.8*; SKN-1 inh: 11.5; CRFBP-R2 block: -10.1; CRFBP-R2 agonist: -0.4; hiPSC survival: 2.1; H9c2 TAG inh: 57.4*

How did COc1ccc(NC(=O)c2cc3c(=O)n(C)c4ccccc4c3n2C)cc1Cl do in these assays?
Cardio protect: 7.9; SKN-1 inh: 7.5; CRFBP-R2 block: 14.3; CRFBP-R2 agonist: 2.4; hiPSC survival: -0.2; H9c2 TAG inh: 4.0

What do the screens show for `C[C@@H]1CN([C@H](C)CO)C(=O)CCCn2nncc2CO[C@H]1CN(C)S(=O)(=O)c1cccc(C#N)c1`?
Cardio protect: -4.2; SKN-1 inh: -10.1; CRFBP-R2 block: 2.4; CRFBP-R2 agonist: 2.0; hiPSC survival: -1.2; H9c2 TAG inh: 5.0

How did CC(C)[C@@H]1CC[C@@H](C)C[C@H]1O do in these assays?
Cardio protect: -3.9; SKN-1 inh: 4.1; hiPSC survival: 4.7; H9c2 TAG inh: 2.1

Results for COc1ncnc2c1ncn2CCCNCc1ccccn1 ?
Cardio protect: 2.8; SKN-1 inh: 0.1; CRFBP-R2 block: 1.8; CRFBP-R2 agonist: -0.3; hiPSC survival: 7.8; H9c2 TAG inh: -3.2

What do the screens show for `CCOC1=C2[C@H](c3ccc(C)cc3)N(S(=O)(=O)c3ccc(C)cc3)C[C@H]2n2c(=O)n(-c3ccccc3)c(=O)n2C1`?
Cardio protect: 5.9; SKN-1 inh: -3.0; hiPSC survival: 40.9*

How did COc1cc2[nH]c(=O)n3nc(-c4ccccc4)nc3c2cc1OC do in these assays?
Cardio protect: 95.2*; SKN-1 inh: 14.6; CRFBP-R2 block: 3.2; CRFBP-R2 agonist: 3.5; hiPSC survival: 1.5; H9c2 TAG inh: 33.5

How did CCn1c(N2CCN(C(=O)c3ccco3)CC2)nc2ccccc21 do in these assays?
Cardio protect: -0.6; SKN-1 inh: -13.5; CRFBP-R2 block: 0.8; CRFBP-R2 agonist: -0.2; hiPSC survival: -0.3

What do the screens show for `O=C(NCc1ccccc1)c1cc(C2CCCN(C(=O)C3CCCCC3)C2)on1` (stereo unspecified)?
Cardio protect: 3.7; SKN-1 inh: 13.7; hiPSC survival: -0.8; H9c2 TAG inh: 7.3

Results for Cc1ccc(NC(=O)C(=Cc2ccc(C(=O)O)cc2)C(=O)Nc2ccc(C)cc2C)c(C)c1 ?
Cardio protect: -4.5; SKN-1 inh: 27.4; CRFBP-R2 block: 5.8; CRFBP-R2 agonist: -2.0; hiPSC survival: -0.8; H9c2 TAG inh: 55.8*

How did O=C(c1ccccc1)c1cccs1 do in these assays?
Cardio protect: -2.3; SKN-1 inh: 8.0; CRFBP-R2 block: -0.8; CRFBP-R2 agonist: 1.1; hiPSC survival: 0.3

How did CNc1ccc2ncc(-c3ccccc3C(C)=O)n2n1 do in these assays?
Cardio protect: 6.3; SKN-1 inh: 3.1; hiPSC survival: 3.1; H9c2 TAG inh: -6.8

How did Cc1ccc(S(=O)(=O)N2CC3C(=O)CC(c4ccccc4)N(S(=O)(=O)c4ccc(C)cc4)C3CC2c2cccc(Cl)c2)cc1 (stereo unspecified) do in these assays?
SKN-1 inh: 4.4

What do the screens show for `COc1ccc(C2C(C(C)=O)=C(C)N=c3s/c(=C\c4cc(C)n(C)c4C)c(=O)n32)c(OC)c1` (stereo unspecified)?
Cardio protect: 17.4; SKN-1 inh: 39.4*; CRFBP-R2 block: -27.9; CRFBP-R2 agonist: 17.3; hiPSC survival: 1.8; H9c2 TAG inh: -28.9

How did CN(C)CCCNc1nc2cc(-c3cnn(Cc4ccccc4)c3)sc2c(=O)n1C do in these assays?
Cardio protect: -7.9; SKN-1 inh: 31.0; hiPSC survival: 3.6; H9c2 TAG inh: 6.9
